# Test results published in PubChem BioAssay.
# Results filed as inconclusive are left out. Activity calls are given as the source filed them.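 How the source made its calls, unless noted: active means normalized viability below 100% at a tested concentration; inactive means the rest.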
# Assays:
# [1] = viability loss in pontine glioma line – cell-based, SU-DIPG-XIII, MIPE4.0, CellTiter-Glo, qHTS, dose response (AID 1347061; cut-off not given, nearly all actives have AC50 up to about 37 µM;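 further: cells exposed to compound for 48 hours before readout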); conditions: CellTiter-Glo ATP luminescence
# [2] = viability loss in pontine glioma line – cell-based, JHH-DIPG-1, MIPE4.0, CellTiter-Glo, qHTS, dose response (AID 1347062; cut-off not given, nearly all actives have AC50 up to about 27 µM;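 on AC50: cells exposed to compound for two days before readout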); conditions: JHH-DIPG-1 viability, CellTiter-Glo ATP luminescence
# [3] = viability loss in pontine glioma line – cell-based, SU-DIPG-IV, MIPE4.0, CellTiter-Glo, qHTS, dose response (AID 1347063; cut-off not given, nearly all actives have AC50 up to about 30 µM;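 further: compound exposure lasted 48 hours before the viability readout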); conditions: CellTiter-Glo ATP luminescence
# [4] = viability loss in pontine glioma line – cell-based, SU-DIPG-XIII, MIPE5.0, CellTiter-Glo, qHTS, dose response (AID 1347064; cut-off not given, nearly all actives have AC50 up to about 23 µM;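 on AC50: cells exposed to compound for 48 hours before the viability read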); conditions: CellTiter-Glo ATP luminescence
# [5] = viability loss in pontine glioma line – cell-based, SU-DIPG-XXV, MIPE5.0, CellTiter-Glo, qHTS, dose response (AID 1347065; cut-off not given, nearly all actives have AC50 up to about 26 µM;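 further: cells exposed to compound for 48 hours before ATP readout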); conditions: CellTiter-Glo ATP luminescence
# [6] = growth inhibition of DIPG cells – cell-based, MIPE4.0 library, CellTiter-Glo luminescence, qHTS (AID 1347066; cut-off not given, nearly all actives have AC50 up to about 30 µM;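 further: cells exposed to compound for 48 hours before readout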); conditions: SU-DIPG-VI viability, CellTiter-Glo ATP luminescence
# [7] = JHH-DIPG-1 glioma cell viability, MIPE5.0 library, CellTiter-Glo luminescence, qHTS (AID 1347067; cut-off not given, nearly all actives have AC50 up to about 26 µM;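 further: cells exposed to compound for 48 hours before readout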); conditions: JHH-DIPG-1 glioma viability, CellTiter-Glo ATP luminescence
# [8] = growth inhibition of DIPG cells – cell-based, MIPE5.0 library, qHTS (AID 1347068; cut-off not given, nearly all actives have IC50 up to about 30 µM;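 on IC50: cells exposed to compound for 48 hours before viability readout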); conditions: SU-DIPG-XXV viability
# [9] = viability loss with induced miR-34 in A549 – imaging, A549 dox-inducible miR-34, nuclei and caspase counts, primary screen (AID 1347080;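 active means compounds whose cell count with miR-34 switched on is under 0.7 times the count with it off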); conditions: A549 miR-34 inducible, Hoechst nuclei count, 48 h
# [10] = MELAS cybrid and Rieske KO viability enhancers – cell-based, MELAS cybrids, Rieske KO mouse fibroblasts, CellTiter-Glo, primary screen (AID 1508586;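 active means mean z-score across replicates of 1.96 or higher in either the MELAS or the Rieske mutant cell line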;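 further: z relative to plate mean and SD of compound and empty wells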); conditions: low glucose
# [11] = drug combination growth inhibition, ovarian cancer – cell-based, oncology-focused library, rucaparib conditional, profiling panel (AID 1508598); conditions: patient-derived ovarian cancer cells, CellTiter-Glo viability, 144 h, stronger effect = lower value
# [12] = compounds altering HSF1 focus formation in cells – imaging, Selleck Cancer Library (AID 1347162; in the data active means plate-normalised HSF1 focus index below about 0.46); conditions: human cells, HSF1 nuclear foci imaging, at 10 µM; SSMD: measured here: HSF1 foci SSMD mean; cell count: measured here: cell number; plate-normalised HSF1 focus index: stronger effect = lower value
# [13] = at 0.000305 µM, OCI-C5x cells, with rucaparib 10 µM, 100% = cells with rucaparib alone
# [14] = at 0.000305 µM, OCI-C5x cells, without rucaparib
# [15] = at 0.000305 µM, OCI-P5x cells, with rucaparib 20 µM, 100% = cells with rucaparib alone
# [16] = at 0.000305 µM, OCI-P5x cells, without rucaparib
# [17] = at 0.00122 µM, OCI-C5x cells, with rucaparib 10 µM, 100% = cells with rucaparib alone
# [18] = at 0.00122 µM, OCI-C5x cells, without rucaparib
# [19] = at 0.00122 µM, OCI-P5x cells, with rucaparib 20 µM, 100% = cells with rucaparib alone
# [20] = at 0.00122 µM, OCI-P5x cells, without rucaparib
# [21] = at 0.00488 µM, OCI-C5x cells, with rucaparib 10 µM, 100% = cells with rucaparib alone
# [22] = at 0.00488 µM, OCI-C5x cells, without rucaparib
# [23] = at 0.00488 µM, OCI-P5x cells, with rucaparib 20 µM, 100% = cells with rucaparib alone
# [24] = at 0.00488 µM, OCI-P5x cells, without rucaparib
# [25] = at 0.0195 µM, OCI-C5x cells, with rucaparib 10 µM, 100% = cells with rucaparib alone
# [26] = at 0.0195 µM, OCI-C5x cells, without rucaparib
# [27] = at 0.0195 µM, OCI-P5x cells, with rucaparib 20 µM, 100% = cells with rucaparib alone
# [28] = at 0.0195 µM, OCI-P5x cells, without rucaparib
# [29] = at 0.0781 µM, OCI-C5x cells, with rucaparib 10 µM, 100% = cells with rucaparib alone
# [30] = at 0.0781 µM, OCI-C5x cells, without rucaparib
# [31] = at 0.0781 µM, OCI-P5x cells, with rucaparib 20 µM, 100% = cells with rucaparib alone
# [32] = at 0.0781 µM, OCI-P5x cells, without rucaparib
# [33] = at 0.313 µM, OCI-C5x cells, with rucaparib 10 µM, 100% = cells with rucaparib alone
# [34] = at 0.313 µM, OCI-C5x cells, without rucaparib
# [35] = at 0.313 µM, OCI-P5x cells, with rucaparib 20 µM, 100% = cells with rucaparib alone
# [36] = at 0.313 µM, OCI-P5x cells, without rucaparib
# [37] = at 1.25 µM, OCI-C5x cells, with rucaparib 10 µM, 100% = cells with rucaparib alone
# [38] = at 1.25 µM, OCI-C5x cells, without rucaparib
# [39] = at 1.25 µM, OCI-P5x cells, with rucaparib 20 µM, 100% = cells with rucaparib alone
# [40] = at 1.25 µM, OCI-P5x cells, without rucaparib
# [41] = at 5 µM, OCI-C5x cells, with rucaparib 10 µM, 100% = cells with rucaparib alone
# [42] = at 5 µM, OCI-C5x cells, without rucaparib
# [43] = at 5 µM, OCI-P5x cells, with rucaparib 20 µM, 100% = cells with rucaparib alone
# [44] = at 5 µM, OCI-P5x cells, without rucaparib
structure (smiles),measurement,setting,value
C[C@@H]1C(=O)O[C@H]2CC34[C@H]5C[C@@H](C(C)(C)C)C36[C@@H](OC(=O)[C@@H]6O)O[C@@]4(C(=O)O5)[C@]21O (stereo partly specified),outcome,[1],inactive
same,outcome,[2],inactive
same,outcome,[3],inactive
same,outcome,[4],inactive
same,outcome,[5],inactive
same,outcome,[6],inactive
same,outcome,[7],inactive
COc1cc(OC)c2c(=O)[nH]c(-c3cc(C)c(OCCO)c(C)c3)nc2c1,outcome,[8],inactive
same,fold change,"[9]; stronger effect = lower value, cell number ratio, induced over uninduced",0.96 (inactive)
same,fold change,[9]; measured here: relative caspase fold change +Dox/-Dox,0.714
same,cell count,"[9]; measured here: total cells with miR-34 induction, stronger effect = lower value",7650
same,cell count,[9]; measured here: total cells without miR-34 induction,7970
same,z-score,"[10]; MELAS cybrid survival, CellTiter-Glo 48 h, stronger effect = higher value",-0.573 (inactive)
same,z-score,"[10]; Rieske KO mouse fibroblast survival, CellTiter-Glo 72 h",-1.26
CC(C)NC[C@@H](C(=O)N1CCN(c2ncnc3c2[C@H](C)C[C@H]3O)CC1)c1ccc(Cl)cc1,AC50,[1],11.8 µM (active)
same,AC50,[2],23.5 µM (active)
same,AC50,[3],7.43 µM (active)
same,AC50,[4],4.68 µM (active)
same,AC50,[5],5.25 µM (active)
same,AC50,[6],2.64 µM (active)
Cc1cc2c(F)c(Oc3ncnn4cc(OC[C@@H](C)O)c(C)c34)ccc2[nH]1,IC50,[8],14.8 µM (active)
same,viability,[11]; [13],117% (inactive)
same,viability,[11]; [14],131% (inactive)
same,viability,[11]; [15],112% (inactive)
same,viability,[11]; [16],105% (inactive)
same,viability,[11]; [17],131% (inactive)
same,viability,[11]; [18],128% (inactive)
same,viability,[11]; [19],112% (inactive)
same,viability,[11]; [20],109% (inactive)
same,viability,[11]; [21],125% (inactive)
same,viability,[11]; [22],126% (inactive)
same,viability,[11]; [23],108% (inactive)
same,viability,[11]; [24],99.9% (active)
same,viability,[11]; [25],111% (inactive)
same,viability,[11]; [26],124% (inactive)
same,viability,[11]; [27],110% (inactive)
same,viability,[11]; [28],102% (inactive)
same,viability,[11]; [29],123% (inactive)
same,viability,[11]; [30],141% (inactive)
same,viability,[11]; [31],99% (active)
same,viability,[11]; [32],108% (inactive)
same,viability,[11]; [33],122% (inactive)
same,viability,[11]; [34],129% (inactive)
same,viability,[11]; [35],113% (inactive)
same,viability,[11]; [36],106% (inactive)
same,viability,[11]; [37],117% (inactive)
same,viability,[11]; [38],135% (inactive)
same,viability,[11]; [39],109% (inactive)
same,viability,[11]; [40],102% (inactive)
same,viability,[11]; [41],122% (inactive)
same,viability,[11]; [42],139% (inactive)
same,viability,[11]; [43],109% (inactive)
same,viability,[11]; [44],97.4% (active)
CCOc1cc2ncc(C#N)c(Nc3ccc(F)c(Cl)c3)c2cc1NC(=O)/C=C/CN(C)C,outcome,[1],inactive
same,AC50,[2],7.43 µM (active)
same,AC50,[3],0.833 µM (active)
same,AC50,[4],5.9 µM (active)
same,AC50,[5],0.934 µM (active)
same,AC50,[7],9.34 µM (active)
same,SSMD,[12],3.17
same,cell count,[12],7120
same,plate-normalised HSF1 focus index,[12],1.19 (inactive)
same,viability,[11]; [13],117% (inactive)
same,viability,[11]; [14],129% (inactive)
same,viability,[11]; [15],106% (inactive)
same,viability,[11]; [16],117% (inactive)
same,viability,[11]; [17],115% (inactive)
same,viability,[11]; [18],115% (inactive)
same,viability,[11]; [19],105% (inactive)
same,viability,[11]; [20],119% (inactive)
same,viability,[11]; [21],105% (inactive)
same,viability,[11]; [22],126% (inactive)
same,viability,[11]; [23],112% (inactive)
same,viability,[11]; [24],121% (inactive)
same,viability,[11]; [25],104% (inactive)
same,viability,[11]; [26],122% (inactive)
same,viability,[11]; [27],67.4% (active)
same,viability,[11]; [28],81.4% (active)
same,viability,[11]; [29],89.4% (active)
same,viability,[11]; [30],103% (inactive)
same,viability,[11]; [31],104% (inactive)
same,viability,[11]; [32],117% (inactive)
same,viability,[11]; [33],33.8% (active)
same,viability,[11]; [34],83.6% (active)
same,viability,[11]; [35],87.8% (active)
same,viability,[11]; [36],103% (inactive)
same,viability,[11]; [37],17.6% (active)
same,viability,[11]; [38],47.6% (active)
same,viability,[11]; [39],66.1% (active)
same,viability,[11]; [40],91.8% (active)
same,viability,[11]; [41],1.66% (active)
same,viability,[11]; [42],3.35% (active)
same,viability,[11]; [43],1.19% (active)
same,viability,[11]; [44],1.58% (active)
O=S(=O)(N=Cc1c(O)ccc2ccccc12)c1cccs1,outcome,[1],inactive
same,outcome,[2],inactive
same,AC50,[3],9.35 µM (active)
CCOC(=O)[C@@H](N)CCC(=O)N[C@@H](CSCc1ccccc1)C(=O)N[C@@H](C(=O)OCC)c1ccccc1,outcome,[1],inactive
same,outcome,[2],inactive
same,outcome,[3],inactive
same,AC50,[4],18.6 µM (active)
same,AC50,[5],26.3 µM (active)
same,AC50,[7],23.5 µM (active)
same,outcome,[8],inactive
CN(C)C1CCN(C(=O)c2ccc(NC(=O)Nc3nc(N4CCOCC4)nc(N4CCOCC4)n3)cc2)CC1,AC50,[1],0.833 µM (active)
same,AC50,[2],0.166 µM (active)
same,AC50,[3],0.0469 µM (active)
same,AC50,[4],0.525 µM (active)
same,AC50,[5],0.295 µM (active)
same,AC50,[6],0.264 µM (active)
same,AC50,[7],0.525 µM (active)
same,IC50,[8],0.934 µM (active)
CCNc1cc(NC2CCC(O)CC2)nc(Nc2ccc3c(ccn3Cc3ccccc3)c2)n1 (stereo unspecified),outcome,[1],inactive
same,AC50,[2],26.4 µM (active)
same,AC50,[3],18.7 µM (active)
same,AC50,[4],23.5 µM (active)
same,AC50,[5],16.6 µM (active)
same,AC50,[7],23.5 µM (active)
O=C(CC12CC3CC(CC(C3)C1)C2)Nc1cccc2nc(NCCNCCO)ccc12,AC50,[1],14.8 µM (active)
same,AC50,[2],20.9 µM (active)
same,AC50,[3],10.5 µM (active)
same,outcome,[4],inactive
O=C1c2c(O)cc(O)cc2O[C@H](c2cc(O)c(O)c(O)c2)[C@H]1O,outcome,[1],inactive
same,outcome,[2],inactive
same,outcome,[3],inactive
O=[N+]([O-])c1ccc(Nc2ccccc2-c2ccccc2)c2nonc12,outcome,[1],inactive
same,outcome,[2],inactive
same,outcome,[3],inactive
same,AC50,[4],23.5 µM (active)
same,AC50,[5],18.6 µM (active)
same,AC50,[6],20.9 µM (active)
same,AC50,[7],23.5 µM (active)
c1cc(-c2cnn3cc(-c4ccc(OCCN5CCCCC5)cc4)cnc23)ccn1,AC50,[1],23.5 µM (active)
same,AC50,[2],10.5 µM (active)
same,AC50,[3],10.5 µM (active)
same,AC50,[4],13.2 µM (active)
same,AC50,[5],11.8 µM (active)
same,AC50,[6],23.5 µM (active)
same,AC50,[7],14.8 µM (active)
same,IC50,[8],11.8 µM (active)
Cc1cc(OCCCc2c(C(=O)O)n(Cc3cccnc3)c3c(-c4c(COc5ccc(N6CCN([S+](C)(=O)[O-])CC6)cc5)nn(C)c4C)cccc23)cc(C)c1Cl,outcome,[1],inactive
same,outcome,[2],inactive
same,AC50,[3],20.9 µM (active)
Cc1cn([C@@H]2C[C@@H](O)[C@H](CO)O2)c(=O)[nH]c1=O,outcome,[1],inactive
same,outcome,[2],inactive
same,outcome,[3],inactive
same,outcome,[4],inactive
same,outcome,[5],inactive
same,outcome,[6],inactive
same,outcome,[7],inactive
same,outcome,[8],inactive
